From PubChem
LDHA inh: qHTS assay for inhibitors of human lactate dehydrogenase; actives 0.15% (n = 480,000); activity change, % (values are at about 110 or 230 µM); AID 1347041, 2019; purified LDHA, NADH/diaphorase-resazurin fluorescence; stronger effect = lower value; L-lactate dehydrogenase A chain (Homo sapiens), P00338; in the data active means activity change below about -30%;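 further: plate controls were DMSO wells for no effect and wells without enzyme for full effect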
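LDH5 2 nM; NADH 0.06 mM, pyruvate 0.2 mM; 200 mM Tris pH 7.4, EDTA, Tween-20; 5 min RT. Detection: diaphorase 0.133 mg/mL + resazurin 37 µM, fluorescence ex540/em590 at 0 and 20 min; normalized to enzyme-free and DMSO wells.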
D1 ag: Allosteric Agonists of the Human D1 Dopamine Receptor: qHTS | actives 1% (n = 360,000) | D(1A) dopamine receptor (Homo sapiens), P21728 | HEK293 T-REx D1 cells, calcium flux, agonist mode | AID 504660, 2011 | activation, % at 2 µM; further: 0% is about no effect
Target sequence (P21728 whole entry, looked up): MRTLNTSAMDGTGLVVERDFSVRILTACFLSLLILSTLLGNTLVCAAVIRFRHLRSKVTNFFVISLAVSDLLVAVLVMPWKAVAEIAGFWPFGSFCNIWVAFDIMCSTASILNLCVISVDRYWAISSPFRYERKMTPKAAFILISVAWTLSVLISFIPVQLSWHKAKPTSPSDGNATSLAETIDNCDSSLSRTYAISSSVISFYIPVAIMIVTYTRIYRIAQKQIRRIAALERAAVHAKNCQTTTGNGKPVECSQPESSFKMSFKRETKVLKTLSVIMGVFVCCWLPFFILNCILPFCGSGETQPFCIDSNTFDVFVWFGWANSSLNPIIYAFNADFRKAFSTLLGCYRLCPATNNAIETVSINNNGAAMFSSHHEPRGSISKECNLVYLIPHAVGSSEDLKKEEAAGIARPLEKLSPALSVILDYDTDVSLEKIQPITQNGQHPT
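Tetracycline-induced HEK293 TREx D1 cells, force-coupled to calcium signalling, were dye-loaded with a no-wash calcium kit. Compound was pin-added after a 10 s baseline. Fluorescence was read kinetically at 1 cycle/s for 180 s, with calcium rises flagged as agonism.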
TRHR PAM: qHTS for Small Molecule Agonists and Allosteric Enhancers of Human TRH Receptor: Primary Screen for Enhancers; TRHR cells, fluo-8 calcium fluorescence, EC20 TRH enhancement; enhancement, % at 2 µM; actives 0.66% (n = 360,000); AID 493056, 2011; in the data active means enhancement above about 30%; further: 0% is about no effect
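TRHR-expressing cells loaded with fluo-8 calcium dye were read kinetically (ex 480/em 530) during compound addition, then stimulated with an EC20 of TRH (10 nM final). Enhancement of the Gq-mediated intracellular calcium response was scored.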
D1 PAM: Potentiators of Human D1 Dopamine Receptor: qHTS; actives 0.036% (n = 360,000); HEK293 TREx D1 cells, calcium flux, dopamine EC20 potentiation; potentiation, % at 10 µM; D(1A) dopamine receptor (Homo sapiens), P21728; in the data active means potentiation above about 30%; further: 0% is about no effect
TRHR agonist: qHTS for Small Molecule Agonists and Allosteric Enhancers of Human TRH Receptor: Primary Screen for Agonists; Thyrotropin-releasing hormone receptor (Homo sapiens), P34981; TRHR cells, calcium flux fluo-8, FDSS agonist mode; activation, % at 2 µM; actives 0.18% (n = 360,000); AID 493084, 2011; further: 0% is about no effect
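In this calcium-flux screen, cells bearing human TRHR are dye-loaded with fluo-8, baselined for 10 cycles, then exposed to library compounds; positive kinetic calcium responses during the agonist phase mark hits, with TRH as control.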
D1 antagonist: Antagonist of Human D 1 Dopamine Receptor: qHTS | D(1A) dopamine receptor (Homo sapiens), P21728 | HEK293 TREx D1 cells, calcium flux, dopamine EC80; stronger effect = lower value | activity change, negative = inhibition, % at 10 µM | actives 3.2% (n = 360,000) | AID 504652, 2011; in the data active means activity change below about -30%; further: on the % scale 0 is the no-effect control and ±100 the full control effect
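HEK293 T-REx cells expressing inducible, force-coupled D1 receptor; no-wash Ca dye, 30–90 min RT. Cmpd → 180 s read at 1 Hz → EC80 DA → 180 s read.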
* = called active by the depositor; . = no result shown. Hits are enriched below; roughly 3.6% of the tested compounds scored in any of these assays. Unless noted, no stated cut-off is given here; in the data, active means activation above about 30%; inactive means the rest.

SMILES	LDHA inh	D1 ag	TRHR PAM	D1 PAM	TRHR agonist	D1 antagonist
O=C(c1ccc(N2CCCC2=O)cc1)N1CCN(c2ccccc2Cl)CC1	2	1	4	-11	0	-49*
COc1cccc(N2C(=O)CC(Nc3ccc(N4CCOCC4)cc3)C2=O)c1 (stereo unspecified)	27	1	-6	-6	0	-17
COc1ccc(-c2cc(C(=O)OC3CCOC3=O)c3ccccc3n2)cc1 (stereo unspecified)	-13	2	0	-5	1	-32*
O=P(O)(CCc1ccccn1)CN1CCOCC1	1	2	3	-2	0	-6
CC(=O)c1ccc(S(=O)(=O)NCCc2cccc3cccnc23)cc1	3	.	.	.	.	.
Cc1cc(-c2ccc(C)c(S(=O)(=O)NCCc3ccco3)c2)on1	-3	2	1	-2	0	-34*
CCOC(=O)C1=NN(C(=O)Cc2ccccc2)C(O)(c2ccc(Cl)cc2)C1 (stereo unspecified)	3	6	4	2	0	40
O=C(O)CCc1ccc(OC(F)F)cc1	-4	.	.	.	.	.
O=[N+]([O-])c1cccc(P(=O)(O)c2cccc([N+](=O)[O-])c2)c1	-8	1	31*	-5	1	5
Cc1c(Cl)cccc1NC(=O)CSc1nc2c(=O)n(C)c(=O)n(C)c2n1C	-6	.	.	.	.	.
COc1cccc(C(=O)NNC(=O)C2CCCO2)c1 (stereo unspecified)	0	3	0	-9	0	-30
Cc1ccc(NC(=O)CN2C(=O)c3ccccc3C2=O)cc1	-8	1	40*	-5	0	-2
CCOC(=O)C1=C(N)Oc2c(c(=O)[nH]c3ccccc23)C1c1ccccc1 (stereo unspecified)	-2	3	6	-3	-1	-87*
CN=c1scc(-c2ccc(OC)cc2)n1/N=C(\C)c1cccnc1	-6	12	-6	-8	-1	-55*
COc1ccc(-c2cc(C(=O)Nc3cc(OC)c(OC)c(OC)c3)no2)cc1OC	9	2	39*	-2	0	-14
CCCCN(C)C(=O)c1ccc2c(=O)n3nc(Nc4cc(C)ccc4C)sc3nc2c1	-2	3	15	-4	-1	-68*
CCOc1ccc(C(=O)CCC(=O)OCC(=O)c2ccccc2Br)cc1	0	.	.	.	.	.
CC(=O)NCCNc1nc(-c2ccccc2)nc2ccccc12	12	.	.	.	.	.
Cc1cccc(/C=C(\C#N)c2nc3ccccc3c(=O)[nH]2)c1	-7	6	-1	-3	2	-19
Cc1ccccc1OCCCCCNCCO	-3	4	5	-3	1	-6
CCOC(=O)c1cc(OC(=O)c2cccnc2)n(-c2ccccc2)n1	.	0	0	6	0	-39*
CN(C)C(=O)Cc1cccc(C(F)(F)F)c1	1	.	.	.	.	.
CN(C)c1cccc(/C=C(\C#N)c2ccccc2)c1	1	-1	17	0	-1	-32*
O=C(Oc1csc(=S)n1C(=O)c1ccccc1)c1ccccc1	-13	-2	2	5	-1	-1
COC(=O)c1cc(-c2ccco2)nc2c(Cl)cccc12	-8	.	.	.	.	.
SMILES	LDHA inh	D1 ag	TRHR PAM	D1 PAM	TRHR agonist	D1 antagonist
C=CC[N+]1(CC2C(C)C=C(C)CC2C)CCCCC1 (stereo unspecified)	10	.	.	.	.	.
CCCn1c(=O)c(C(=O)NNC(=O)c2ccccc2[N+](=O)[O-])c(O)c2ccccc21	.	2	1	-16	0	-6
Cc1ccccc1C(=O)N1CCC(C(=O)Nc2cccc(F)c2)CC1	-7	6	2	1	0	19
CCCC(=O)OCCNc1cc(Sc2nccn2C)c2nonc2c1[N+](=O)[O-]	3	3	-11	-9	0	-32*
Cc1c(NC(=O)C(C)(C)c2ccccc2)cccc1C(=O)N1CCc2sccc2C1	-2	.	.	.	.	.
CC1=NN(Cc2ccccc2)C(=O)C1	-5	-1	3	-13	-1	-36*
Cc1cc(C(=O)COC(=O)c2nccnc2N)c(C)n1C1CC1	1	.	.	.	.	.
Cn1cc(Br)c(C(=O)N/N=C/c2cccc(OC3CSC3)c2)n1	-8	2	-2	2	0	-30*
O=C(NCCN1CCOCC1)c1ccc(Cl)c(S(=O)(=O)N2CCCCC2)c1	-6	3	0	7	0	-36*
Cc1nc(-c2cccc(NC(=O)c3cccc(S(=O)(=O)N4CCCC4)c3)c2)cs1	4	2	-1	1	0	-32*
COc1ccc(-c2cc(C(=O)OCc3ccccn3)c3ccccc3n2)cc1	-2	13	-9	-7	1	-34*
COc1ccccc1NC(=O)CSc1ncn[nH]1	-8	6	9	2	0	4
CC(C)N1CCc2c(sc(NC(=O)c3ccc4ccccc4c3)c2C(N)=O)C1	2	24	10	-3	31*	-10
O=[N+]([O-])c1ccc2[nH]c(O)c(N=Nc3ccc(F)cc3)c2c1	3	3	-13	-3	0	20
CC(=O)C1=C(C)N(Cc2ccccc2)C(=O)N[C@H]1CCc1ccccc1	-2	16	2	-3	0	-31*
